Data reported in the supplement of paper PMC12350171.
Counter-ions that a name gives are not always drawn. Values without a mark were called inactive.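 How the source made its calls: active = AUC significantly below DMSO controls by Student t-fit with adjusted P under 0.01; inactive = not significantly reduced.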

tested on: Haemophilus parainfluenzae; test: growth AUC normalised to DMSO control (fraction of control); higher = less growth inhibition, active = hit call of the paper; settings: 20 µM
Method in brief: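 Pathogens passaged twice anaerobically were inoculated at a starting OD578 of 0.01 into pre-reduced mGAM plates with drug at 20 μM and 1% DMSO, sealed with breathable membranes. Haemophilus parainfluenzae medium was supplemented with hemin and NAD. OD578 was read hourly for 24 h, with three biological replicates. Growth-curve AUC was computed by the trapezoidal rule up to the exponential-to-stationary transition and normalised to DMSO controls on the same plate.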

| Structure (SMILES) | growth AUC normalised to DMSO control |
| --- | --- |
| CN1CCc2c(c3ccccc3n2Cc2ccccc2)C1 [Mebhydroline 1,5-naphtalenedisulfonate] | 0.932 |
| CC(=O)CC(c1ccccc1)c1c(O)c2ccccc2oc1=O (centres undefined) [Warfarin] | 1.02 |
| C[C@]12CC[C@@H]3c4ccc(O)cc4CC[C@H]3[C@@H]1CC[C@@H]2O [Estradiol-17 beta] | 1 |
| CCOC(=O)c1ccc(OC(=O)CCCCCNC(=N)N)cc1 [Gabexate mesilate] | 0.919 |
| CCN(CC)CCNC(=O)c1cc(Cl)c(N)cc1OC [Metoclopramide monohydrochloride] | 0.991 |
| CCCCOc1cc(C(=O)OCCN(CC)CC)ccc1N [Benoxinate hydrochloride] | 1.01 |
| CO[C@@]1(NC(=O)CSCC#N)C(=O)N2C(C(=O)O)=C(CSc3nnnn3C)CS[C@@H]21 [Cefmetazole sodium salt] | 0.0246 (active) |
| C[C@]12CCC(=O)C=C1CC[C@@H]1[C@@H]2[C@@H](O)C[C@@]2(C)[C@H]1CC[C@]2(O)C(=O)CO [Hydrocortisone] | 0.936 |
| Cc1cccc(Nc2ccccc2C(=O)O)c1C [Mefenamic acid] | 0.946 |
